Results on 25 compounds are retold here after PubChem BioAssay AID1986 (Sanford-Burnham Center for Chemical Genomics, 2009).

The nature of the assay: cell-free HIV fusion peptide-binding blockers – biochemical, uHTS, fluorescence dequenching, primary screen (AID 1986). The settings on record: 30 min, stronger effect = higher value.
Setting [1] is: measured here: repeat confirmation average inhibition, at 18.6 µM.

Screen size: about 290,000 compounds; about 890 (0.31%) were called active. This is one part of a sample in which actives are shown more often than they occur. Cut-off read from the data, not from the text of the source: active = inhibition mostly above about 52% (no sharp cut-off); inactive = mostly below about 76%.

What is called inhibition is the drop in the measured response relative to a control, in per cent. Consider `Cc1ccsc1/C=N/NC(=O)c1ccccn1`, for which the inhibition (at 20 µM) was -0.7% (inactive).

Consider `CCCCCCc1cc2cc(-c3nnc(-c4cc(OC)c(OC)c(OC)c4)o3)c(=O)oc2cc1O`, for which the inhibition (at 20 µM) is 73.7% (active) and the inhibition under setting [1] is 61.9%.

For the compound `COC(=O)c1cc(O)c(O)c(O)c1`, where the note is “at 20 µM”, the inhibition is 11% (inactive).

In the case of `CN(C)c1ncc(/C=C2/C(=O)NC(=S)N(C3CCCCC3)C2=O)cn1`, the inhibition (at 20 µM) was 32.3% (inactive).

In the case of `Cc1cc(C)n2nc(C(=O)N/N=C/c3ccco3)nc2n1`, under “at 20 µM”, the inhibition is -0.3% (inactive).

For the compound `O=C(NC(NC(=O)c1ccccc1)c1cccc([N+](=O)[O-])c1)c1ccccc1`, where the note is “at 20 µM”, the inhibition was 4.1% (inactive).

Regarding `O=C1NC(=S)S/C1=C\C=C\c1ccc([N+](=O)[O-])o1`, the inhibition (at 20 µM) is 56.6% (active).

In the case of `Cc1cccc(NC(=O)c2ccc(NCCc3ccccc3)c([N+](=O)[O-])c2)c1`, the inhibition is 96.9% (active) (at 20 µM) and 58.9% under setting [1].

As to `COc1ccc2nc3cc(Cl)ccc3c(Nc3cc(C(C)C)c(O)cc3C)c2c1`, the inhibition (at 20 µM) was -5.4% (inactive).

In the case of `NC(=O)NCc1cccc(Cl)c1`, for the setting “at 20 µM”, the inhibition was 2.5% (inactive).

As to `Cc1ccc(C)c(NC(=O)CSc2nnc(C3CCCCC3)o2)c1`, the inhibition (at 20 µM) is -1.1% (inactive).

For `O=C1OC(/C=C/c2ccc(Cl)cc2)=NC/1=C/c1ccco1`, under “at 20 µM”, the inhibition was 56.5% (active).

On to `C[C@H](NC(=O)C1CCN(S(=O)(=O)c2ccccc2)CC1)C(=O)NCc1cccc(Cl)c1`, for which, for the setting “at 20 µM”, the inhibition is -1.4% (inactive).

For `COc1cc(/C=C2/SC(=O)N(Cc3ccccc3)C2=O)ccc1OCc1ccncc1`, the inhibition (at 20 µM) was -4.2% (inactive).

For `N#C/C(=C\c1ccc(-c2ccc(C(=O)O)cc2)o1)C(=O)NCC1CCCO1` (stereo not drawn), the inhibition (at 20 µM) was 11.9% (inactive).

Take `O=C(N/N=C/c1cccc([N+](=O)[O-])c1)c1cc(-c2ccc3c4c(cccc24)CC3)n[nH]1`: the inhibition (at 20 µM) was -6.3% (inactive).

In the case of `O=C1O/C(=C/C(=O)N2CCOCC2)c2ccccc21`, the inhibition (at 20 µM) is 1.9% (inactive).

In the case of `CCCCc1ccc(S(=O)(=O)N2CCN(C(=O)c3ccco3)CC2)cc1`, the inhibition (at 20 µM) is 2% (inactive).

In the case of `COc1cc(C=C(c2nc3ccccc3s2)c2nc3ccccc3s2)cc(OC)c1O`, the inhibition (at 20 µM) was 26.6% (inactive).

On to `O=S(=O)(c1ccccc1)N1CCN(c2nnc(-c3ccccc3)c3ccccc23)CC1`, for which the inhibition (at 20 µM) is 0% (inactive).

`COc1ccc(N=Nc2n(C)c3ccccc3[n+]2C)cc1`: for the setting “at 20 µM”, the inhibition is 79.3% (active).

Regarding `Cc1ccc(/C=C(\C#N)C(=O)Nc2ccccn2)o1`, under “at 20 µM”, the inhibition is 0.3% (inactive).

As for `Cc1ccc(S(=O)(=O)/N=C2/NC(=O)/C(=C/c3ccccc3)S2)cc1`, the inhibition (at 20 µM) is 59.7% (inactive) and the inhibition under setting [1] is 46.5%.

Regarding `O=C(Cn1cnc2c(nnn2Cc2ccc(F)cc2)c1=O)Nc1cccc(F)c1`, the inhibition (at 20 µM) is 3.6% (inactive).

For the compound `COc1ccc(-c2csc(NC(=O)c3ccccc3F)n2)cc1`, under “at 20 µM”, the inhibition is 0.1% (inactive).
